Screening data (PubChem BioAssay)
The full list was thinned out, with hits kept by preference.
IL1B secr inh – qHTS for Inhibitors of Inflammasome Signaling: IL-1-beta AlphaLISA Primary Screen. actives 4.7% (n = 360,000). THP-1 LPS/ATP IL-1B secretion, AlphaLISA, 16 h; hits give low values. AID 743279, 2014. activity change, % at 57.5 µM; in the data active = activity change below about -50%; inconclusive = mostly about -30% to -49%
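Secreted IL-1B measured by AlphaLISA bead assay after 16 h compound exposure of THP-1 cells; compounds (final up to 57.5 uM) added 1 h before LPS (250 ng/mL) and ATP (1.25 mM) stimulation; lower signal means less secretion.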
TDP1 cell noCPT – qHTS for Inhibitors of human tyrosyl-DNA phosphodiesterase 1 (TDP1): qHTS in cells in absence of CPT. DT40 Tdp1-/- hTDP1 cells, no CPT, ATP luminescence, 48 h. Potency, µM (highest dose often 46.2 µM), most hits filed as inhibitors. actives 15% (n = 420,000); note: nearly all actives have a fitted effect of over 55% in size
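DT40 Tdp1-/-;hTDP1 cells, no CPT (DMSO vehicle only), 400 cells/well; compounds pin-transferred; ≥48 hr, 37 °C; CellTiter-Glo 30 min RT dark, luminescence read.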
HT1080NT lethal – qHTS for induction of synthetic lethality in tumor cells producing 2HG: qHTS for the HT-1080-NT fibrosarcoma cell line; HT-1080-NT fibrosarcoma viability, CellTiter-Glo ATP luminescence, 48 h; Potency, µM (titrated, usually from 46.1 µM), hits mostly cytotoxic; actives 1.6% (n = 360,000); AID 686970, 2013;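 note: NT is the 2HG producing partner of a matched IDH1 knockdown line; nearly all actives have a fitted effect of over 55% in size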
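750 cells/well, RPMI + 5% FBS; 2 h settle, compound pin-transfer, 48 h at 37 degrees C. CellTiter-Glo 10 min RT, luminescence. Normalized to DMSO and media-only wells.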
HT1080 IDH1KD tx – qHTS for induction of synthetic lethality in tumor cells producing 2HG: qHTS for the HT-1080-IDH1KD cell line | HT-1080 IDH1 knockdown viability, ATP luminescence, 48 h | Potency, µM (doses to about 46.1 µM), hits mostly cytotoxic | actives 2% (n = 360,000)
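Viability of IDH1-knockdown HT-1080 fibrosarcoma cells was assessed by CellTiter-Glo after 48 h at 37 °C with titrated compound; concentration-effect curves were classified by fit quality and response size.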
TDP1 cell CPT – qHTS for Inhibitors of human tyrosyl-DNA phosphodiesterase 1 (TDP1): qHTS in cells in presence of CPT; chicken DT40 Tdp1-/-;hTDP1 cells + 20 nM CPT, ATP luminescence, 48 h; Potency, µM (highest dose often 46.2 µM), hits mostly inhibitors; actives 12% (n = 420,000); note: nearly all actives have a fitted effect of over 55% in size
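Chicken DT40 Tdp1-/- cells stably complemented with human TDP1 were seeded at 400 cells/well in medium containing 20 nM camptothecin, exposed to pin-transferred compounds, and grown at 37 °C for at least 48 hr. Viability was read as ATP luminescence.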
ALOX12 inh – Primary qHTS assay for inhibitors of human arachidonate 12S-lipoxygenase (ALOX12): Round 2. Polyunsaturated fatty acid lipoxygenase ALOX12 (Homo sapiens), P18054. purified 12hLO, xylenol orange hydroperoxide absorbance. Potency, µM (titrated, usually from 108 µM), usual class: inhibitors. actives 1.1% (n = 580,000)
Target sequence (P18054 whole entry, looked up): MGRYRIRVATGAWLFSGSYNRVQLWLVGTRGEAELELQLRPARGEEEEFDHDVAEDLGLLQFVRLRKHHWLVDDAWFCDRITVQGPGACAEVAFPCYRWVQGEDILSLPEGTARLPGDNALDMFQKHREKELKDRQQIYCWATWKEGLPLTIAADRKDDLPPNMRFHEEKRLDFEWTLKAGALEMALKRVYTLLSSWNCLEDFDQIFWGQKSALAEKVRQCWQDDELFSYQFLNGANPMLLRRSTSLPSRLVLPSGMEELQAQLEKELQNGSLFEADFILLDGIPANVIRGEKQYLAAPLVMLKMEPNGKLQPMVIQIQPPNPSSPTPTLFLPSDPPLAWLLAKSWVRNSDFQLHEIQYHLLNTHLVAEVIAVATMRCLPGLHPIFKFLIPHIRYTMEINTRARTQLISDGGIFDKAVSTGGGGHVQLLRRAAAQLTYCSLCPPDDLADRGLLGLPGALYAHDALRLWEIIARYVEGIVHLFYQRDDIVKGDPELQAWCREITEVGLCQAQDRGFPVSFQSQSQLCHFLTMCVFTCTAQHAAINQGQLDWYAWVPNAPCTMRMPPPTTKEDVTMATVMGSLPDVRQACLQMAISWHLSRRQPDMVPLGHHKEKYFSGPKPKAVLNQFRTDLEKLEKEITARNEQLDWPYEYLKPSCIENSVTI
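Purified human 12hLO (150 nM final) in 25 mM Hepes, 0.01% Triton X-100, pH 7.0 was preincubated 15 min at room temperature with compound. Then 40 uM arachidonic acid was added, 30 min. Hydroperoxide was read by Fe-XO absorbance ratio 573/405 nm.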
Hits are given with their value; 0 = inactive; ? = inconclusive; - = no result given; [ ] = dose if it differs, or a comment. Unless noted, calls come from the whole dose curve; as a rule, active = well fitted curve in the direction sought with a large enough effect; inconclusive = small, poorly fitted or top-dose-only effect, or another doubt; inactive = no such curve, though single readings can be large; an effect the other way counts as inactive or inconclusive.

SMILES	IL1B secr inh	TDP1 cell noCPT	HT1080NT lethal	HT1080 IDH1KD tx	TDP1 cell CPT	ALOX12 inh
O=C1C(N2CCN(S(=O)(=O)c3cccs3)CC2)CCN1CCc1ccccc1 (configuration not stated)	-	-	-	-	-	0
CCCCN1C(=O)C(O)(c2ccccc2)c2cc(Br)ccc21 (configuration not stated)	0	0	0	0	?	?
COc1cccc(/C=C2\SC(N3CCC(C)CC3)=NC2=O)c1OC	0	0	0	0	?	0
Cc1ccccc1OCCC(=O)Nc1cc(S(=O)(=O)N2CCOCC2)ccc1OC(C)C	0	?	0	0	?	0
O=C(Nc1ccccc1)Nc1ncc([N+](=O)[O-])s1	-87	4.6µM	9.2µM	9.2µM	6.5µM	?
c1ccc(COC2CCCN(Cc3nc(-c4cccs4)no3)C2)nc1 (configuration not stated)	0	0	0	0	0	0
CCn1nc(C(=O)Nc2cc(Cl)ccc2N2CCCCC2)c2ccccc2c1=O	-	-	-	-	-	0
CC(C)C(=O)Nc1ccc(C(=O)c2ccccc2)cc1	0	21µM	0	0	18µM	0
Cc1ccc(-n2nc(C(=O)Nc3ccc(C)c(F)c3)c(=O)n(C)c2=O)cc1	-	0	-	-	0	0
CC1=C(C(=O)Nc2ccccc2)C(c2ccc(C(C)(C)C)cc2)NC(=S)N1 (configuration not stated)	-	-	-	-	-	40µM
Cc1ccc(Cn2c(CNS(=O)(=O)c3ccc(C(C)(C)C)cc3)nc3cccnc32)cc1	-	?	-	-	?	0
COc1ccc(NC(=O)C2CC(=O)N(C3CCCC3)C2)cc1S(=O)(=O)N1CCCCC1 (configuration not stated)	-	-	-	-	-	0
COc1cccc(C2Cn3nnc(-c4nc(-c5ccc(SC)cc5)no4)c3CO2)c1 (configuration not stated)	-	-	-	-	-	0
Cc1cc(=O)oc2cc(OCC3CC(c4ccc(Cl)cc4)=NO3)ccc12 (configuration not stated)	0	?	0	0	28µM	0
Cc1onc(-c2ccccc2Cl)c1C(=O)Nc1cccc(-c2cn3cccnc3n2)c1	0	16µM	0	0	?	-
Cc1occc1C(=O)N/N=C/c1sc(N2CCOCC2)nc1-c1ccccc1	0	0	0	0	0	0
Nc1nc(N)c2c(Oc3ccc(F)cc3)cccc2n1	-	1.8µM	-	-	13µM	-
CCc1nc(-c2c3n(c(=O)n(CC(=O)Nc4ccccc4OC)c2=O)CCCC3)no1	-	-	-	-	-	0
COc1ccc(/C=N/NC(=O)c2c(C)nc3ccc(Cl)cn23)cc1OC	0	8.2µM	?	0	11.6µM	0
O=C(COc1ccc(F)cc1)NCc1ccc2c(c1)CCN2C(=O)c1ccccc1	-	0	-	-	0	0
O=C(CCC1CCCN(S(=O)(=O)c2cccc(F)c2)C1)NC1CCCCC1 (configuration not stated)	-	-	-	-	-	0
O=C(N/N=C1\CC(c2ccccc2)Oc2ccccc21)c1ccc(O)cc1 (configuration not stated)	0	?	0	0	?	0
Cc1cc(C)c(-n2nnnc2SCC(=O)c2cc3ccccc3o2)c(C)c1	0	?	0	0	0	0
Cc1cc2c(c(=O)n(-c3ccccc3)c(=O)n2CC(=O)Nc2ccccc2F)n1C	-	-	-	-	-	45µM
CCOc1ccccc1NC(=O)CC(c1ccc(F)cc1)N1Cc2ccccc2C1=O (configuration not stated)	-	16µM	-	-	16µM	0
SMILES	IL1B secr inh	TDP1 cell noCPT	HT1080NT lethal	HT1080 IDH1KD tx	TDP1 cell CPT	ALOX12 inh
COC(=O)CCCC[C@@H]1SC[C@@H]2NC(=O)N[C@@H]21	-	0	-	-	0	-
COc1cc2c(cc1OC)C(c1cccc([N+](=O)[O-])c1)N(C(=O)c1ccccc1C(=O)O)CC2 (configuration not stated)	-58	0	0	0	0	0
CN1CCc2c(sc(NC(=O)Cc3ccccc3)c2C#N)C1	0	0	0	0	0	?
C[C@@H](NC(=O)Cn1ccc(NC(=O)OCc2ccccc2)nc1=O)c1cccc2ccccc12	0	?	0	0	?	0
CCOC(=O)c1c(NC(=O)COC(=O)Cn2cnc3c2c(=O)n(C)c(=O)n3C)sc(C)c1CC	0	0	0	0	6.5µM	0
COc1ccc(CCNC(=O)c2ccc(N(C)S(=O)(=O)c3ccc(C)cc3)cc2)cc1	0	16.4µM	0	0	?	0
CCCNC(=O)Cc1ccc(N(Cc2ccc(F)cc2)C(=O)c2ccco2)cc1	-	-	-	-	-	0
N=c1n(CC(=O)c2ccc(Br)s2)c2ccccc2n1Cc1ccccc1	-104	4.6µM	0	0	5.2µM	?
CCN(CC)c1ccc(N=Cc2ccc(N(CC)CC)cc2O)cc1	0	?	0	0	?	?
CCCn1c(=N)n(CC(=O)c2cccs2)c2ccccc21	0	?	0	0	?	0
Cc1ccc(OCC(=O)Nc2ccc(O)c(-c3nc4ccccc4o3)c2)cc1	0	?	?	?	12µM	0
Cc1ccc(COC(=O)c2cc(S(=O)(=O)N3CCCCC3)ccc2N2CCOCC2)cc1	0	26µM	0	0	?	0
O=C(CC(c1ccccc1)C1CCCCC1=O)c1ccccc1 (configuration not stated)	0	16.4µM	0	0	18.4µM	0
COc1cccc(NC(=O)C2CCCN(S(=O)(=O)c3cccc4cccnc34)C2)c1 (configuration not stated)	0	?	0	0	?	0
CCC1CN(C(=O)Nc2cc(C)cc(C)c2)c2ccccc2O1 (configuration not stated)	-	?	-	-	?	0
N#Cc1ccc(CN2CCC3(CC2)COCCN3C(=O)c2ccccc2)cc1	-	-	-	-	-	0
CN(CC(=O)Nc1ccc(Cl)c(C(F)(F)F)c1)C(=O)C1CCC1	0	?	0	0	?	?
COc1cccc(N2CC(C(=O)N3CCOCC3)NC2=O)c1 (configuration not stated)	-	-	-	-	-	0
CCOC(=O)c1c(S(=O)(=O)N2CCc3ccccc32)c(C)n(C)c1C	0	?	0	0	23.1µM	0
COc1ccc(CCNC(=O)CN2C(=O)COc3ccc(S(=O)(=O)N4CCCCCC4)cc32)cc1OC	-	-	-	-	-	0
O=C(O)COc1ccccc1C=NNc1ccc([N+](=O)[O-])cc1S(=O)(=O)Nc1ccc(Cl)cc1	0	0	0	0	0	35µM
COc1cc(-c2nc3cnccn3c2Nc2c(C)cccc2C)ccc1O	0	?	0	0	?	0
CCOC(=O)c1cccc(NC(=O)N2CC(CC)Oc3ccccc32)c1 (configuration not stated)	-	16.4µM	-	-	?	0
Cc1cccc(NC(=O)c2cccc(Cn3cc(Br)c([N+](=O)[O-])n3)c2)c1C	?	21µM	0	0	?	0
